An excerpt weighted towards active compounds, which were near 1.9% of everything screened.
IEC-6 tox: IEC-6 cytotoxicity, counter-screen for KLF5 inhibitors; luminescence viability; inhibition, % at 5 µM; 290,000 tested, 0.78% active; AID 1825; in the data active means inhibition above about 22%;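 further: 0% = plate median of test compound wells and 100% = cytotoxic reference compound wells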
BaF3 tox: reduces parental Ba/F3 cell viability, JAK2V617F counter-screen. CellTiter-Glo ATP luminescence. inhibition, % at 5.6 µM. 220,000 tested, 1.1% active. AID 1486;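 active means inhibition above a per-campaign cutoff, the mean inhibition of all tested compounds plus 3 SD, cut at about 27% in these data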;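 further: 0% = DMSO wells and 100% = JAK Inhibitor I control wells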
KLF5 inhibitor: suppresses KLF5 promoter-driven expression. DLD-1 KLF5 promoter-luciferase reporter, luminescence. inhibition, % at 5 µM. 290,000 tested, 0.23% active. AID 1700;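 active means inhibition above a per-plate limit of that plate's mean compound inhibition plus 3 SD, cut at about 60% in these data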;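 further: 0% = DMSO wells and 100% = LY294002 at 200 µM; higher means less KLF5 promoter-driven luciferase light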
APP 5UTR inh: APP translation inhibition | SH-SY5Y APP 5'UTR-luciferase reporter, luminescence | inhibition, % at 2 µM | 190,000 tested, 0.82% active | AID 1285;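 active means inhibition above a set limit, derived from the sample mean plus 3 SD, cut at about 45% in these data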
Ba/F3 V617F tox: loss of viability in JAK2V617F-driven Ba/F3 cells; Ba/F3 EpoR-JAK2V617F viability, ATP luminescence; inhibition, % at 5.6 µM; 220,000 tested, 1.1% active; AID 1446;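 active means inhibition above the campaign mean plus 3 SD over all tested compounds, cut at about 24% in these data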;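 further: cytokine-independent growth of Ba/F3 cells driven by EpoR plus mutant JAK2; 0% = DMSO-treated cells and 100% = JAK inhibitor I control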
Numbers without * were called inactive.

How did C=CCOC(=O)c1[nH]c2c(c1C)C(=O)CC(c1cc(OC)c(OC)c(OC)c1)C2 (centres undefined) do in these assays?
IEC-6 tox: 5; BaF3 tox: 44*; KLF5 inhibitor: 9; APP 5UTR inh: -12; Ba/F3 V617F tox: 41*

How did O=C(O)c1ccc2nc(-c3ccco3)c(-c3ccco3)nc2c1 do in these assays?
IEC-6 tox: -25; BaF3 tox: -3; KLF5 inhibitor: 16; APP 5UTR inh: 1; Ba/F3 V617F tox: -3

What do the screens show for `CC(=O)Nc1cc[n+](C(C)C(=O)c2ccc(Br)cc2)cc1` (centres undefined)?
IEC-6 tox: 1; BaF3 tox: 37*; KLF5 inhibitor: -4; APP 5UTR inh: -8; Ba/F3 V617F tox: 40*

How did CS(=O)(=O)N(CC(=O)NC1CCCCC1)Cc1ccc(F)cc1 do in these assays?
IEC-6 tox: -2; BaF3 tox: -1; KLF5 inhibitor: -8; APP 5UTR inh: -1; Ba/F3 V617F tox: 2

How did CCn1nnnc1SCC(=O)c1cccc(OC)c1 do in these assays?
IEC-6 tox: -2; BaF3 tox: 45*; KLF5 inhibitor: -22; APP 5UTR inh: -5; Ba/F3 V617F tox: 0

What do the screens show for `NC(=S)N/N=C/c1cccc(O)c1O`?
IEC-6 tox: -5; BaF3 tox: 8; KLF5 inhibitor: -18; APP 5UTR inh: -7; Ba/F3 V617F tox: 1

How did CC1C(=O)Nc2ccccc2N1C(=O)c1cccc(C(F)(F)F)c1 (centres undefined) do in these assays?
IEC-6 tox: 1; KLF5 inhibitor: -1

What do the screens show for `COc1cc(C(=O)N/N=C/c2ccc(OC(=O)N3CCOCC3)cc2)cc(OC)c1OC`?
IEC-6 tox: 9; BaF3 tox: 4; KLF5 inhibitor: -12; APP 5UTR inh: 61*; Ba/F3 V617F tox: 1

What do the screens show for `CCN1/C(=C/C=C/c2oc3ccc4ccccc4c3[n+]2CC)Oc2ccc3ccccc3c21`?
IEC-6 tox: 1; BaF3 tox: 68*; KLF5 inhibitor: -16; APP 5UTR inh: 54*; Ba/F3 V617F tox: 101*

Results for c1ccc(Cn2c(-c3ccccc3)c[n+]3c2SCCC3)cc1 ?
IEC-6 tox: -4; BaF3 tox: 63*; KLF5 inhibitor: -8; Ba/F3 V617F tox: 73*

Results for COc1cccc(C(C(=O)NC2CCCC2)N(C(=O)c2csnn2)C2CC2)c1 (centres undefined) ?
IEC-6 tox: 0; KLF5 inhibitor: -2

How did O=C1CN(S(=O)(=O)c2cc(C(=O)O)ccc2Cl)c2ccccc2N1 do in these assays?
IEC-6 tox: 5; KLF5 inhibitor: -4

How did Cc1ccc(/C=N/NC(=O)c2nnn(-c3nonc3N)c2CSc2ccccc2)o1 do in these assays?
IEC-6 tox: 12; KLF5 inhibitor: -19

How did COc1ccc(-c2cc3nc(C)cc(N)n3n2)cc1 do in these assays?
IEC-6 tox: 22*; BaF3 tox: 22; KLF5 inhibitor: -21; APP 5UTR inh: -147; Ba/F3 V617F tox: 21

How did COc1ccc(NS(=O)(=O)c2ccc(N3CCOCC3)c(NC(=O)C(C)C)c2)cc1 do in these assays?
IEC-6 tox: 11; BaF3 tox: 58*; KLF5 inhibitor: 8; APP 5UTR inh: -25; Ba/F3 V617F tox: 40*

How did O=C1NNC(c2ccccc2)=N/C1=C\c1ccco1 do in these assays?
IEC-6 tox: -5; BaF3 tox: 0; KLF5 inhibitor: -12; Ba/F3 V617F tox: -1

How did C/C(=N\NC(=O)c1nnn(-c2nonc2N)c1CN(C)c1ccccc1)c1ccccn1 do in these assays?
IEC-6 tox: 38*; KLF5 inhibitor: 62*

How did COc1cc(C(=O)N/N=C(\c2ccccc2)c2ccccn2)cc(OC)c1OC do in these assays?
IEC-6 tox: 10; BaF3 tox: 7; KLF5 inhibitor: 29; APP 5UTR inh: 82*; Ba/F3 V617F tox: 5

What do the screens show for `COc1ccc(NC(=O)C(NC(=O)c2ccccc2)C(C)C)cc1` (centres undefined)?
IEC-6 tox: -5; BaF3 tox: 7; KLF5 inhibitor: -18; APP 5UTR inh: 13; Ba/F3 V617F tox: -1

What do the screens show for `CCN(CC)C(=O)c1ccc(/C=C/c2c[nH]c3ccccc23)[n+](C)c1`?
IEC-6 tox: -1; BaF3 tox: 0; KLF5 inhibitor: -24; APP 5UTR inh: -2; Ba/F3 V617F tox: -3

Results for CCC(C(=O)NC(CC(=O)O)c1ccc(Cl)cc1)c1ccccc1 (centres undefined) ?
IEC-6 tox: -1; KLF5 inhibitor: -11

What do the screens show for `CCOC(=O)c1ccc(NC(=O)NCc2ccccc2OC)cc1`?
IEC-6 tox: 5; BaF3 tox: 3; KLF5 inhibitor: -11; APP 5UTR inh: -25; Ba/F3 V617F tox: 6

How did O=C(Nc1ccccc1)c1ncoc1-c1ccc(Cl)cc1 do in these assays?
IEC-6 tox: 11; BaF3 tox: -3; KLF5 inhibitor: 4; Ba/F3 V617F tox: -1

How did O=C(O)c1ccccc1C(=O)N1CC=C(c2ccccc2)CC1 do in these assays?
IEC-6 tox: -2; BaF3 tox: 38*; KLF5 inhibitor: -35; APP 5UTR inh: 4; Ba/F3 V617F tox: 16

How did CC(=O)N1CCC(=NNC(=O)c2cccs2)CC1 do in these assays?
IEC-6 tox: 9; BaF3 tox: 53*; KLF5 inhibitor: -134; APP 5UTR inh: -117; Ba/F3 V617F tox: 15

Results for O=C(Cn1c(-c2ccccc2)c[n+]2ccsc12)c1ccc(Br)cc1 ?
IEC-6 tox: 0; BaF3 tox: 40*; KLF5 inhibitor: -13; APP 5UTR inh: 16; Ba/F3 V617F tox: 27*

Results for Nc1ccc(N2CCCCCC2)cc1 ?
IEC-6 tox: 1; BaF3 tox: 59*; KLF5 inhibitor: 1; APP 5UTR inh: -11; Ba/F3 V617F tox: 43*

Results for CC(=O)NC(c1ccco1)c1ccc2cccnc2c1O (centres undefined) ?
IEC-6 tox: 18; BaF3 tox: 8; KLF5 inhibitor: 28; APP 5UTR inh: 55*; Ba/F3 V617F tox: 9

How did CCCCCCCCCCCCCCCC[n+]1ccc(/C=N/O)cc1 do in these assays?
IEC-6 tox: -1; BaF3 tox: 64*; KLF5 inhibitor: 15; APP 5UTR inh: 22; Ba/F3 V617F tox: 98*

How did COc1ccc(CC2(CO)CCN(CC3=Cc4cc(Cl)ccc4OC3)CC2)cc1 do in these assays?
IEC-6 tox: -1; BaF3 tox: 39*; KLF5 inhibitor: -12; APP 5UTR inh: 14; Ba/F3 V617F tox: 37*

How did O=C(c1cc2c(s1)CCCC2)N1CCN(Cc2ccc3c(c2)OCO3)CC1 do in these assays?
IEC-6 tox: 4; BaF3 tox: 1; KLF5 inhibitor: -18; APP 5UTR inh: 13; Ba/F3 V617F tox: -4

Results for CCOC(=O)c1[nH]c(C)c(C(=O)Nc2ccc(F)cc2)c1C ?
IEC-6 tox: 1; BaF3 tox: -1; KLF5 inhibitor: -43; APP 5UTR inh: -18; Ba/F3 V617F tox: -6

What do the screens show for `CCN(CC)c1ccc(/C=N/NC(=O)Cc2cccs2)c(O)c1`?
IEC-6 tox: 7; BaF3 tox: 8; KLF5 inhibitor: -19; APP 5UTR inh: 64*; Ba/F3 V617F tox: 1

Results for CCn1cc(/C=N\NC(=O)Cc2ccc([N+](=O)[O-])cc2)c(C)n1 ?
IEC-6 tox: -4; BaF3 tox: 7; KLF5 inhibitor: -28; APP 5UTR inh: 6; Ba/F3 V617F tox: 1

Results for Cc1cccc(CN2CCC(CNC(=O)CSc3cc(=O)n(C)c4cc(Cl)ccc34)CC2)c1 ?
IEC-6 tox: 8; BaF3 tox: -16; KLF5 inhibitor: 12; Ba/F3 V617F tox: 2

Source: PubChem BioAssay
